Assay outcomes from PubChem BioAssay.
Rows were chosen to be rich in hits. Some 3.2% of all compounds tested hit in one or more screens of this group.
MsrA inh – inhibits bovine methionine sulfoxide reductase A; 360,000 tested, 0.75% active; purified bovine MsrA, absorbance read-out; inhibition, % at 15.5 µM; in the data active = inhibition above about 4.5%;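 also: 0% = vehicle wells with enzyme and 100% = reference inhibitor wells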
bovine MsrA act – activators of bovine methionine sulfoxide reductase A; AID 602163; activation, % at 10.6 µM; purified bovine MsrA, absorbance read-out; 360,000 tested, 0.3% active; in the data active = activation above about 7.5%;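 also: 0% = vehicle and 100% = reference activator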
PG9 binder – small molecules binding HIV-1 gp120 antibody PG9; AID 624416; inhibition, % at 6.7 µM; TR-FRET gp120-PG9 antibody binding; 360,000 tested, 0.43% active; in the data active = inhibition above about 8.5%
sPLA2-III inh – Blocks human group III sPLA2 activity; inhibition, % at 12.2 µM; QFRET BODIPY PC-A2 liposome hydrolysis, fluorescence; Q9NZ20; 370,000 tested, 0.56% active;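 active = inhibition above mean plus 3 SD of compounds lying within the high and low control bounds, cut at about 19% in these data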;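 also: 0% = median of test compound wells and 100% = no enzyme DMSO wells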
rCAG RNA binder – r(CAG) repeat RNA binding. TO-PRO-1 dye displacement fluorescence. inhibition, % at 3 µM. 370,000 tested, 1.3% active. AID 651821;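 active = inhibition above the plate cutoff, the mean of all test compounds on that plate plus 3 SD, cut at about 35% in these data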;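 also: 0% = DMSO alone and 100% = 100 µM mitoxantrone as full dye displacement; higher means more dye released from RNA so lower well fluorescence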
rCAG bind conf – r(CAG) RNA repeat binding, confirmation; shares compounds with rCAG RNA binder; TO-PRO-1 dye displacement fluorescence; inhibition, % at 3 µM; 4,300 tested, 70% active;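 active = inhibition above a per-plate cutoff, the mean inhibition of sample wells plus 3 SD, cut at about 35% in these data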;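 also: loss of TO-PRO-1 fluorescence as compound displaces dye from 1x1 AA loop RNA; 0% = DMSO only wells and 100% = 100 µM mitoxantrone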
dCAG dye counter – disrupts DNA CAG TO-PRO-1 complex, flagging rCAG hits; AID 652068; 4,300 tested, 94% active; shares compounds with rCAG RNA binder; d(CAG) DNA oligo TO-PRO-1 dye displacement, fluorescence; inhibition, % at 3 µM;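 active = inhibition above its plate's cutoff, the mean test-well inhibition plus 3 SD, cut at about 4.8% in these data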;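 also: 0% = DNA dye mix with DMSO and 100% = 100 µM mitoxantrone; hits displace the dye from DNA and so lower well fluorescence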
DNA CAG DR – DNA CAG dye complex inhibition, dose response counter-screen; DNA CAG/GTC duplex TO-PRO-1 dye displacement fluorescence; 250 tested, 20% active; shares compounds with rCAG RNA binder; IC50, µM; AID 686960; in the data active = IC50 below about 10 µM
Numbers without * were called inactive.

`CN(c1ccccc1)c1ccc(/C=C(\CCC(=O)O)c2nc3ccccc3s2)cc1[N+](=O)[O-]` gave MsrA inh 1, bovine MsrA act -1, PG9 binder -2, sPLA2-III inh -2, rCAG RNA binder 71*, rCAG bind conf 78* and dCAG dye counter 37*.
`C#CCNC(=O)C[C@H]1C[C@@]2(C(=O)OC)C(=C[C@H](C3CCCC3)O[C@@H]2C)N(CCc2ccc(OC)c(OC)c2)C1=O` gave sPLA2-III inh -3 and rCAG RNA binder -2.
For CCOc1cc(/C=C2\C(=O)ON=C2c2ccccc2)cc(Br)c1O the results were MsrA inh 4, bovine MsrA act -8, PG9 binder 3, sPLA2-III inh -4 and rCAG RNA binder 10.
Screening O=C(N/N=C/c1cc([N+](=O)[O-])ccc1O)NC12CC3CC(CC(C3)C1)C2 returned MsrA inh 2, bovine MsrA act -2, PG9 binder -1, sPLA2-III inh -1, rCAG RNA binder 63*, rCAG bind conf 36* and dCAG dye counter 9.5*.
For O=C(O)c1ccccc1-c1ccccc1C(=O)Nc1ccc2c(c1)[nH]c(=O)c1ccccc12 the results were MsrA inh 2, bovine MsrA act -2, PG9 binder -1, sPLA2-III inh -28, rCAG RNA binder 68*, rCAG bind conf 62* and dCAG dye counter 27*.
O=C1NC(=O)/C(=C\c2ccccc2OCc2ccccc2)S1 was read as MsrA inh 3, bovine MsrA act -2, PG9 binder 0, sPLA2-III inh -62, rCAG RNA binder 69*, rCAG bind conf 58* and dCAG dye counter 20*.
O=C(O)CN1C(=O)/C(=C\c2cc(Br)ccc2OCc2ccc(Cl)cc2)SC1=S was read as MsrA inh 0, bovine MsrA act -1, PG9 binder -2, sPLA2-III inh -18, rCAG RNA binder 88*, rCAG bind conf 94* and dCAG dye counter 74*.
For C[C@H]1C2CC(OC(=O)Nc3cccc(C(F)(F)F)c3)C(C2)[C@H]2CCCCN21 (stereo not given in full) the results were sPLA2-III inh 13 and rCAG RNA binder -1.
For Cc1ccc(F)c(NC(=O)/C(C#N)=C(\O)c2ccc(C(C)(C)C)cc2)c1 the results were MsrA inh 3, bovine MsrA act -12, PG9 binder -1, sPLA2-III inh -57, rCAG RNA binder 89*, rCAG bind conf 90* and dCAG dye counter 61*.
CC(Oc1ccc(Cl)cc1Cl)C(=O)NC1=NN(c2ccccc2)C(=O)C1 (stereo not given) was read as MsrA inh 0, bovine MsrA act -7, PG9 binder 0, sPLA2-III inh -14, rCAG RNA binder 58*, rCAG bind conf 53* and dCAG dye counter 25*.
COc1ccc(C(=O)N2C(=S)NC(=O)/C2=C\c2ccc(C)cc2)cc1 was read as MsrA inh 2, bovine MsrA act -10, PG9 binder -3, sPLA2-III inh -13, rCAG RNA binder 64*, rCAG bind conf 66* and dCAG dye counter 31*.
COc1ccc(N=C2NC(=O)/C(=C/c3ccco3)S2)cc1 was read as MsrA inh 2, bovine MsrA act -4, PG9 binder -4, sPLA2-III inh -26 and rCAG RNA binder 31.
`CCOC(=O)[C@]12CCCCC/C=C\1N(CCc1ccc(Cl)cc1)C(=O)[C@H]2CC(=O)NCc1cccc2ccccc12` gave sPLA2-III inh -5 and rCAG RNA binder 7.
`CC/C=C\[C@H](O)[C@H](O)C1=C(C)C(=O)[C@]2(O1)C(=O)N[C@@](OC)(C(=O)c1ccccc1)[C@@H]2O` gave sPLA2-III inh 4 and rCAG RNA binder 1.
Screening CCCCCCCCN1C(=O)[C@@H](CC(=O)N2CCOCC2)C[C@@]2(C(=O)OC)C1=C[C@H](C(C)C)O[C@@H]2C1CC1 returned sPLA2-III inh -2 and rCAG RNA binder 1.
Cc1cccc(/C=C/C(=O)c2cc(Br)ccc(=O)c2O)c1 was read as MsrA inh 2, bovine MsrA act -2, PG9 binder -2, sPLA2-III inh 6, rCAG RNA binder 45*, rCAG bind conf 56* and dCAG dye counter 24*.
